Growth inhibition data for 39 compounds are collected here from PubChem BioAssay (NCI).

Values joined by “and” are separate entries in the source; they are usually repeats but may differ in a detail not shown here. Identical values can stand only once. This is part of a sample that, as a whole, favours compounds with a hit. Of some 79,000 tested, about 15% had one in any assay. Some compounds were tested as several samples or in several runs, with calls that do not always agree. Active and inactive are the calls of the source. Cut-off read from the data, not from the text of the source: active = growth inhibition above about 70%; inactive = the rest.

The first assay can be described thus: NCI Yeast Anticancer Drug Screen. Data for the sgs1 mgt1 strain (AID 161).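 Note: 0% = growth of cultures given vehicle only.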 The conditions noted are these: S. cerevisiae sgs1 mgt1 strain, at 50.0 µM (retest, dose inferred, filed as 5.0), stronger effect = higher value. In a few lines:
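This yeast growth screen uses a strain with defined DNA-repair lesions; compound-treated growth is compared with vehicle-treated growth.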
Turning to `CS(=O)(=O)SCc1ccc([N+](=O)[O-])cc1`, the growth inhibition was 95% (active).

`Cc1csc(=S)n1OC(=O)NC1CCCCC1`: the growth inhibition was 96% (active).

`CCOc1ccc(NC(=O)C2=C(C)NC(C)=C(C(=O)Nc3ccc(OCC)cc3)C2c2cccc([N+](=O)[O-])c2)cc1`: the growth inhibition was 29% (inactive).

On to `CC(C)(C)N=C(NO)c1ccccc1`, for which the growth inhibition is 55% (inactive).

Regarding `CCCCC/C(=C(\C#N)C(=O)OCC)c1ccccc1`, the growth inhibition was 33% (inactive).

Take `O=C(NCCCl)Sc1ccc(Cl)cc1`: the growth inhibition was 53% (inactive).

Regarding `O=C1Nc2ccc(Br)cc2C1=Nc1ccc2c(c1)OCO2`, the growth inhibition is 8% (inactive).

As for `CCC(C)OC(=O)Nc1ccc(C)c(NC(=O)OC(C)CC)c1` (stereo not drawn), the growth inhibition is 85% (active).

In the case of `O=C(O)c1cc2ccc(Cl)cc2c(O)c1C1=CCCCC1`, the growth inhibition is 76% (active).

On to `CN(C)Cc1cc(N=Nc2ccc(Cl)cc2)ccc1OC(=O)c1ccccc1`, for which the growth inhibition was 48% (inactive).

As for `CN1CCN(C(=O)/C=C/C(=O)c2ccccc2)CC1`, the growth inhibition is -9% (inactive).

As to `CCCC/C=C/C(C)(C(=O)OCC)C(=O)OCC`, the growth inhibition was 51% (inactive).

In the case of `Cc1nc(-c2cc3cc([N+](=O)[O-])ccc3oc2=O)cs1`, the growth inhibition is 46% (inactive).

Consider `Cc1nc2ccccc2nc1NNc1ccccc1`, for which the growth inhibition was 32% (inactive).

`CN(C)[C@@H]1C(=O)C(C(N)=O)=C(O)[C@@]2(O)C(=O)C3=C(O)c4c(O)cccc4C[C@H]3C[C@@H]12`: the growth inhibition is 99% (active).

Turning to `COc1ccc(NC(=O)CC2SC(=Nc3ccccc3C)NC2=O)c([N+](=O)[O-])c1` (stereo not drawn), the growth inhibition is 74% (active).

Regarding `COc1cc(O)c2c(c1O)C(=O)c1cc(C)ncc1C2=O`, the growth inhibition is 84% (active).

In the case of `CSc1nnc(SC)nn1`, the growth inhibition was 99% (active).

Regarding `COc1cc(/C=C2\CCC/C(=C\c3ccc(O)c(OC)c3)C2=O)ccc1O`, the growth inhibition was 57% (inactive).

For the compound `CN(C)CCNC(=O)c1cccc2cc([N+](=O)[O-])ccc12`, the growth inhibition was 68% (inactive).

Take `CCC(C)(C)c1ccc(Oc2cccc(C(=O)O)c2)cc1`: the growth inhibition is 9% (inactive).

Take `CCCCCCSc1ncnc2[nH]ncc12`: the growth inhibition was 0% (inactive).

Turning to `CC(=O)Nc1ccc(/C=C/[N+](=O)[O-])cc1`, the growth inhibition is 72% (active).

Regarding `CCOC(=O)c1[nH]n(-c2ccccc2)c(=O)c1C=NC(=S)C(N)=S`, the growth inhibition is 13% (inactive).

`CCCC(O)C1CC(C(C)C)CCC1C` (stereo not drawn): the growth inhibition is 33% (inactive).

With `O=[n+]1c2ccccc2n([O-])c2cc(Br)ccc21`, the growth inhibition is 99% (active).

For `CN(C)CCNC(=O)c1cccc2c1Oc1c(cccc1[N+](=O)[O-])O2`, the growth inhibition was 16% (inactive).

`Nc1ncc(-c2ccc(Br)cc2)s1`: the growth inhibition was 99% (active).

`Cc1cc2cc3cc(C)c(N)cc3nc2cc1N`: the growth inhibition was 98% (active).

Regarding `CC12C(=O)OC(=O)C(c3ccccc31)c1ccccc12`, the growth inhibition was 21% (inactive).

With `c1ccc2c(OCC3CO3)cccc2c1` (stereo not drawn), the growth inhibition was 83% (active).

In the case of `CCOC(=N)c1ccc(O)c(OC)c1`, the growth inhibition is -4% (inactive).

As for `Nc1cc(N)c(N=Nc2cccc3c(S(=O)(=O)O)cccc23)cc1N=Nc1cc([N+](=O)[O-])ccc1O`, the growth inhibition was 84% (active).

Turning to `COC(=O)Oc1cc(Cl)c(Cl)cc1Cl`, the growth inhibition is 1% (inactive).

Turning to `O=C(O)C1CC(c2ccccc2)=NN1c1ccccc1` (stereo not drawn), the growth inhibition was 25% (inactive).

Turning to `COc1cc([C@@H]2c3cc4c(cc3[C@@H](Nc3ccc(NC(=O)c5cc([N+](=O)[O-])cn5C)cc3)[C@H]3COC(=O)[C@H]23)OCO4)cc(OC)c1O`, the growth inhibition is 53% (inactive) and 93% (active).

On to `O=C(O)c1ccccc1/C=N/N=C1c2ccccc2-c2ccccc21`, for which the growth inhibition was 60% (inactive).

Take `O=C1CC(=O)c2ccccc21`: the growth inhibition was 12% (inactive).

For the compound `Nc1ncnc2c1ncn2C1OC(CO)CC1O` (stereo not drawn), the growth inhibition was 89% (active) and 90% (active).

Still in this assay, the particulars now being: S. cerevisiae sgs1 mgt1 strain, at 50.0 µM, stronger effect = higher value.
Consider `CS(=O)(=O)SCc1ccc([N+](=O)[O-])cc1`, for which the growth inhibition is 98.1% (active).

On to `Cc1csc(=S)n1OC(=O)NC1CCCCC1`, for which the growth inhibition was 93.5% (active).

In the case of `CCOc1ccc(NC(=O)C2=C(C)NC(C)=C(C(=O)Nc3ccc(OCC)cc3)C2c2cccc([N+](=O)[O-])c2)cc1`, the growth inhibition was 27.1% (inactive).

Consider `CC(C)(C)N=C(NO)c1ccccc1`, for which the growth inhibition was 74% (active).

Consider `CCCCC/C(=C(\C#N)C(=O)OCC)c1ccccc1`, for which the growth inhibition was 36.5% (inactive).

On to `O=C(NCCCl)Sc1ccc(Cl)cc1`, for which the growth inhibition is 84.5% (active).

Take `O=C1Nc2ccc(Br)cc2C1=Nc1ccc2c(c1)OCO2`: the growth inhibition was 9.4% (inactive).

Consider `CCC(C)OC(=O)Nc1ccc(C)c(NC(=O)OC(C)CC)c1` (stereo not drawn), for which the growth inhibition is 79.4% (active).

As for `O=C(O)c1cc2ccc(Cl)cc2c(O)c1C1=CCCCC1`, the growth inhibition was 79.8% (active).

For `CN(C)Cc1cc(N=Nc2ccc(Cl)cc2)ccc1OC(=O)c1ccccc1`, the growth inhibition is 98.3% (active).

As for `CN1CCN(C(=O)/C=C/C(=O)c2ccccc2)CC1`, the growth inhibition was 95.5% (active).

Regarding `CCCC/C=C/C(C)(C(=O)OCC)C(=O)OCC`, the growth inhibition is 37.6% (inactive).

Regarding `Cc1nc(-c2cc3cc([N+](=O)[O-])ccc3oc2=O)cs1`, the growth inhibition is 89.3% (active).

For the compound `Cc1nc2ccccc2nc1NNc1ccccc1`, the growth inhibition was 36% (inactive).

For `CN(C)[C@@H]1C(=O)C(C(N)=O)=C(O)[C@@]2(O)C(=O)C3=C(O)c4c(O)cccc4C[C@H]3C[C@@H]12`, the growth inhibition is 91% (active).

Consider `COc1ccc(NC(=O)CC2SC(=Nc3ccccc3C)NC2=O)c([N+](=O)[O-])c1` (stereo not drawn), for which the growth inhibition is 72.9% (active).

`COc1cc(O)c2c(c1O)C(=O)c1cc(C)ncc1C2=O`: the growth inhibition is 69.9% (inactive).

Take `CSc1nnc(SC)nn1`: the growth inhibition is 82.8% (active).

For `COc1cc(/C=C2\CCC/C(=C\c3ccc(O)c(OC)c3)C2=O)ccc1O`, the growth inhibition was -12.4% (inactive) and 59.1% (inactive).

For the compound `CN(C)CCNC(=O)c1cccc2cc([N+](=O)[O-])ccc12`, the growth inhibition was 84.3% (active).

Consider `CCC(C)(C)c1ccc(Oc2cccc(C(=O)O)c2)cc1`, for which the growth inhibition was 58.2% (inactive).

For the compound `CCCCCCSc1ncnc2[nH]ncc12`, the growth inhibition is 72.1% (active).

For `CC(=O)Nc1ccc(/C=C/[N+](=O)[O-])cc1`, the growth inhibition was 47.6% (inactive).

As to `CCOC(=O)c1[nH]n(-c2ccccc2)c(=O)c1C=NC(=S)C(N)=S`, the growth inhibition was 91% (active).

Consider `CCCC(O)C1CC(C(C)C)CCC1C` (stereo not drawn), for which the growth inhibition was 24.8% (inactive).

With `O=[n+]1c2ccccc2n([O-])c2cc(Br)ccc21`, the growth inhibition was 99.2% (active).

Turning to `CN(C)CCNC(=O)c1cccc2c1Oc1c(cccc1[N+](=O)[O-])O2`, the growth inhibition is 11.5% (inactive).

For `Nc1ncc(-c2ccc(Br)cc2)s1`, the growth inhibition is 92.7% (active).

Regarding `Cc1cc2cc3cc(C)c(N)cc3nc2cc1N`, the growth inhibition is 85.2% (active).

With `CC12C(=O)OC(=O)C(c3ccccc31)c1ccccc12`, the growth inhibition is 97.2% (active).

On to `c1ccc2c(OCC3CO3)cccc2c1` (stereo not drawn), for which the growth inhibition is 84.5% (active).

Take `CCOC(=N)c1ccc(O)c(OC)c1`: the growth inhibition is -2.6% (inactive).

Consider `Nc1cc(N)c(N=Nc2cccc3c(S(=O)(=O)O)cccc23)cc1N=Nc1cc([N+](=O)[O-])ccc1O`, for which the growth inhibition is 26.4% (inactive).

With `COC(=O)Oc1cc(Cl)c(Cl)cc1Cl`, the growth inhibition was 30.1% (inactive).

As to `O=C(O)C1CC(c2ccccc2)=NN1c1ccccc1` (stereo not drawn), the growth inhibition was 58.6% (inactive).

Turning to `COc1cc([C@@H]2c3cc4c(cc3[C@@H](Nc3ccc(NC(=O)c5cc([N+](=O)[O-])cn5C)cc3)[C@H]3COC(=O)[C@H]23)OCO4)cc(OC)c1O`, the growth inhibition is 47.5% (inactive) and 67% (inactive).

In the case of `O=C(O)c1ccccc1/C=N/N=C1c2ccccc2-c2ccccc21`, the growth inhibition is 50% (inactive).

Take `O=C1CC(=O)c2ccccc21`: the growth inhibition was 59.7% (inactive).

Consider `Nc1ncnc2c1ncn2C1OC(CO)CC1O` (stereo not drawn), for which the growth inhibition is 87.5% (active) and 2.25% (inactive) and 72.8% (active).
